The supplement of paper PMC11732987, “Enantioselective OTUD7B fragment discovery through chemoproteomics screening and high-throughput optimisation” (Communications Chemistry, 2025)

How the values were obtained:
Assay in all cases: log2 ratio of Biotin-Ahx-Ub-VS probe labelling (fragment/DMSO); higher = less target engagement (more negative = stronger competition), active = hit call of the paper (q ≤ 0.05, log2 ratio ≤ -1)
Conditions in all cases: compound concentration: 200 uM; treatment time: 3 h
[1] = target: T1, USP42 (UniProt Q9H9J4)
T1 sequence (whole entry): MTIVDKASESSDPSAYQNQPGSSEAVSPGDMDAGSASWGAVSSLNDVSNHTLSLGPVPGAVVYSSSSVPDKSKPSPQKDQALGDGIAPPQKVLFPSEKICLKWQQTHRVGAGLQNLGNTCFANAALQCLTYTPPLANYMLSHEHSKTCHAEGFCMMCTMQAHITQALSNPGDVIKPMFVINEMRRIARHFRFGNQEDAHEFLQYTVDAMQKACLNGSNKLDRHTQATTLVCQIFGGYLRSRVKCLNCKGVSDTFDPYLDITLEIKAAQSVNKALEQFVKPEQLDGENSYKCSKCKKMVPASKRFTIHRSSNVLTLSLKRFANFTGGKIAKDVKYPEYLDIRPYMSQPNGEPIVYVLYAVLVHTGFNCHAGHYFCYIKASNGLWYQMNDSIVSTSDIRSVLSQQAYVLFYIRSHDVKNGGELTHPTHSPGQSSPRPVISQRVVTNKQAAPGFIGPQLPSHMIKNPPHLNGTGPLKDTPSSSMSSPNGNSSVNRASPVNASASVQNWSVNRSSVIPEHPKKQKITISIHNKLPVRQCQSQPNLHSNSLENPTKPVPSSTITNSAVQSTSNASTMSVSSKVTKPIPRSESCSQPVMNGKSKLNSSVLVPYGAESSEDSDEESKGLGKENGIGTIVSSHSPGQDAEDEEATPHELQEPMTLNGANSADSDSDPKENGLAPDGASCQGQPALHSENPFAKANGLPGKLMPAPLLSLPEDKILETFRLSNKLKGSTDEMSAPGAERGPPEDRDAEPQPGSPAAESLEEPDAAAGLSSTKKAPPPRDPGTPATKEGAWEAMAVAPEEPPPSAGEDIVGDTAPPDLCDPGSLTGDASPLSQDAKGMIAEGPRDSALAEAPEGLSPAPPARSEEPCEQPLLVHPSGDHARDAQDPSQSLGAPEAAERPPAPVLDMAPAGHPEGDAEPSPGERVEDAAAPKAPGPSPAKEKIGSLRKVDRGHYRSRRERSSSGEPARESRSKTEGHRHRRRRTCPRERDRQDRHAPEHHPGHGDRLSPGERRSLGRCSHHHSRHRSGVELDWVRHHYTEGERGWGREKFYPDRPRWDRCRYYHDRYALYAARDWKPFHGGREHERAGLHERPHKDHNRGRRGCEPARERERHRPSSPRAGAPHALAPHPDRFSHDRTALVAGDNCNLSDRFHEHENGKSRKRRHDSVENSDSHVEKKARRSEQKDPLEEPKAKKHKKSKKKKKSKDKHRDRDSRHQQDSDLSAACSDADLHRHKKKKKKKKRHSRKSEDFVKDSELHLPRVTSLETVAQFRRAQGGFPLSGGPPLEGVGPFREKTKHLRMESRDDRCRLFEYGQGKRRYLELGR
Method in brief: (§1)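 HEK293T lysate (495 µg per sample, in Tris/CHAPS/IGEPAL buffer with protease inhibitors) was exposed in triplicate for 3 h to fragment at 200 µM or to vehicle, then to Biotin-Ahx-Ub-VS at 0.5 µM final for 1 h. Labelled DUBs were enriched on NeutrAvidin, digested with LysC and trypsin, and analysed by diaPASEF LC-MS/MS. Spectronaut label-free quantities were normalised to the global median, and values are average log2 ratios of fragment over vehicle from an unpaired t-test. Only proteins with ≥2 unique peptides were used.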

[2] = target: USP46 (UniProt P62068)
Method in brief: as §1

[3] = target: T2, USP47 (UniProt Q96K76)
T2 sequence (whole entry): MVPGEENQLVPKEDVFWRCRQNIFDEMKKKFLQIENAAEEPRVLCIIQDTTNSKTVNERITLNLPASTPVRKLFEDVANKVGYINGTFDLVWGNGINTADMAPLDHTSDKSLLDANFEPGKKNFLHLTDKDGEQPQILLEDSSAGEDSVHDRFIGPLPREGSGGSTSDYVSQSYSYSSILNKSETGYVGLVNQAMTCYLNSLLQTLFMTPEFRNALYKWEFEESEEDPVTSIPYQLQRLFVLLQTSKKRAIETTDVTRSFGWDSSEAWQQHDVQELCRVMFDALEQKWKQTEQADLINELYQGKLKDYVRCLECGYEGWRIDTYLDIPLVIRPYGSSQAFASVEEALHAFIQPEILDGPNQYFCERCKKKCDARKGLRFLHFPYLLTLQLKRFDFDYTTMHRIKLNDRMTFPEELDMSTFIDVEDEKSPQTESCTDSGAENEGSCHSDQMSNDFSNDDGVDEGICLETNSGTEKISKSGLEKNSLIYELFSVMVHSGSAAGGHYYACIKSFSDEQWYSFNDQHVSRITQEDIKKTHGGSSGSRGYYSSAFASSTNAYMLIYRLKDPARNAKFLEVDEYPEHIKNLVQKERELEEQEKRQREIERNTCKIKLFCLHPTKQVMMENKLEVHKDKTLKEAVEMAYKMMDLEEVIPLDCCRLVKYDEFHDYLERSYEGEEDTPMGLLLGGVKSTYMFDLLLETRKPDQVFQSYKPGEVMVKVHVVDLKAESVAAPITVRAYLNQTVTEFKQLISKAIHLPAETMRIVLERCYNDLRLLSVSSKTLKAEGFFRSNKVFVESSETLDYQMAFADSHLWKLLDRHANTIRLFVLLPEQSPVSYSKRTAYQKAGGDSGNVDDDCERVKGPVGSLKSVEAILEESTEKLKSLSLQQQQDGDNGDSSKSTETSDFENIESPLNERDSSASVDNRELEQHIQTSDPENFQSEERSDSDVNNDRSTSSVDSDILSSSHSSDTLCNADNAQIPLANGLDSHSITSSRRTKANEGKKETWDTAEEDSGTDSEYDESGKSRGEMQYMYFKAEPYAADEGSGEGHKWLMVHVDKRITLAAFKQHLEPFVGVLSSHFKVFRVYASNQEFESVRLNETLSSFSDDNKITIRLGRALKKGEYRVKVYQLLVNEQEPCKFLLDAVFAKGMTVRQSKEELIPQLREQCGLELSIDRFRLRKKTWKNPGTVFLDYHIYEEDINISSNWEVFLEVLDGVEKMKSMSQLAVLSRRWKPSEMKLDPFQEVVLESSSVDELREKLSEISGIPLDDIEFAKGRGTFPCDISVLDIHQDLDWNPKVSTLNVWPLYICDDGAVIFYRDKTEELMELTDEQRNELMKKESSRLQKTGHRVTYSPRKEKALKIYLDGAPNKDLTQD
Method in brief: as §1

[4] = target: T3, USP48 (UniProt Q86UV5)
T3 sequence (whole entry): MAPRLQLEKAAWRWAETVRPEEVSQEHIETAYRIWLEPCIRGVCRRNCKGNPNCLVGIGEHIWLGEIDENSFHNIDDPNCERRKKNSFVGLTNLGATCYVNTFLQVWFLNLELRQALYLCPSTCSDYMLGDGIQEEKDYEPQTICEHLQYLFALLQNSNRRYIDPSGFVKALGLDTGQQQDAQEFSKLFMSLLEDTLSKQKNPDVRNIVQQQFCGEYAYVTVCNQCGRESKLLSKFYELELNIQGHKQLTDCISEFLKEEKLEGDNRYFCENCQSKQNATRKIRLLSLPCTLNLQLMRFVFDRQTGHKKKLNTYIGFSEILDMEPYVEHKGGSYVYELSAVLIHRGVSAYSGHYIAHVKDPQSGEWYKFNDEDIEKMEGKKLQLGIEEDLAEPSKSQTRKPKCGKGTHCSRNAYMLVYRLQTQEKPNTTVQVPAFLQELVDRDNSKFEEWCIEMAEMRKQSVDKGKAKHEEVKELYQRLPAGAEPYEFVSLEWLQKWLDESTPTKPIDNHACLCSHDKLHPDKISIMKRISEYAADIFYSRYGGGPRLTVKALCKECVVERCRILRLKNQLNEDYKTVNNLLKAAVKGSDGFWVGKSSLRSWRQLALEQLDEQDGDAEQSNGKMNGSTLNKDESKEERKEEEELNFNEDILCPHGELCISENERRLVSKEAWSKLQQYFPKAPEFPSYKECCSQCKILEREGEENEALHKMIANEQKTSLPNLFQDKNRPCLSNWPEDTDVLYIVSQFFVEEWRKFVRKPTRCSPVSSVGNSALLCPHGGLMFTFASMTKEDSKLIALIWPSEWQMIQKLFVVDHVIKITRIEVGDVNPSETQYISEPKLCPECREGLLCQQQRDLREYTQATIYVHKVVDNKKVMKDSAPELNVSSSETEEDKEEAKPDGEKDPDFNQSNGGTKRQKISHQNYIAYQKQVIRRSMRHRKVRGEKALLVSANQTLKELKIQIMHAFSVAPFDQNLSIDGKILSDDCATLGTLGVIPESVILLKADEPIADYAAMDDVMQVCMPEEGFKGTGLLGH
Method in brief: as §1

[5] = target: T4, USP5 (UniProt P45974)
T4 sequence (whole entry): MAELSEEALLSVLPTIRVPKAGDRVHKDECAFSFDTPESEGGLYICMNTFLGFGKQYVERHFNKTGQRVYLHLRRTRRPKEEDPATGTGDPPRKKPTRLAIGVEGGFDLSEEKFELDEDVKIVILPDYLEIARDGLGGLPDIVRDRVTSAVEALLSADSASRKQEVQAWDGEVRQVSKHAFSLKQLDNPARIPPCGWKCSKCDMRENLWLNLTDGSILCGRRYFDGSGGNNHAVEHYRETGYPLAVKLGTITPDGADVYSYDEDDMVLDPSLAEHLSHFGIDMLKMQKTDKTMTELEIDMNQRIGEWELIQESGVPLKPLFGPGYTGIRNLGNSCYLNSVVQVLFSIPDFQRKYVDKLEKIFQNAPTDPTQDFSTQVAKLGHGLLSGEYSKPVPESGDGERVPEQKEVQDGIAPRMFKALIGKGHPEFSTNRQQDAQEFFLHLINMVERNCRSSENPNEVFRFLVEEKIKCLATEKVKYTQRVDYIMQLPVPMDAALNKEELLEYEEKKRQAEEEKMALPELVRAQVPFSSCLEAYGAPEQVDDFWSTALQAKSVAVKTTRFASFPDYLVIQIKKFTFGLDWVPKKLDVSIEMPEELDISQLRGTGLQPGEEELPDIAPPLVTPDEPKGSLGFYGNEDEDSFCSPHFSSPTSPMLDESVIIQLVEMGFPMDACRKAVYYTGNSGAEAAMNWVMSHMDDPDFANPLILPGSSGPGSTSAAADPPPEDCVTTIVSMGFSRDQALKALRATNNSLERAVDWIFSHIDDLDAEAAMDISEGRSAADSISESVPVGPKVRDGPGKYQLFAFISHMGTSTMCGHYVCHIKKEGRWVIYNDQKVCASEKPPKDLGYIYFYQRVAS
Method in brief: as §1

[6] = target: USP54 (UniProt Q70EL1)
Method in brief: as §1

[7] = target: USP7 (UniProt Q93009)
Method in brief: as §1

[8] = target: T5, USP8 (UniProt P40818)
T5 sequence (whole entry): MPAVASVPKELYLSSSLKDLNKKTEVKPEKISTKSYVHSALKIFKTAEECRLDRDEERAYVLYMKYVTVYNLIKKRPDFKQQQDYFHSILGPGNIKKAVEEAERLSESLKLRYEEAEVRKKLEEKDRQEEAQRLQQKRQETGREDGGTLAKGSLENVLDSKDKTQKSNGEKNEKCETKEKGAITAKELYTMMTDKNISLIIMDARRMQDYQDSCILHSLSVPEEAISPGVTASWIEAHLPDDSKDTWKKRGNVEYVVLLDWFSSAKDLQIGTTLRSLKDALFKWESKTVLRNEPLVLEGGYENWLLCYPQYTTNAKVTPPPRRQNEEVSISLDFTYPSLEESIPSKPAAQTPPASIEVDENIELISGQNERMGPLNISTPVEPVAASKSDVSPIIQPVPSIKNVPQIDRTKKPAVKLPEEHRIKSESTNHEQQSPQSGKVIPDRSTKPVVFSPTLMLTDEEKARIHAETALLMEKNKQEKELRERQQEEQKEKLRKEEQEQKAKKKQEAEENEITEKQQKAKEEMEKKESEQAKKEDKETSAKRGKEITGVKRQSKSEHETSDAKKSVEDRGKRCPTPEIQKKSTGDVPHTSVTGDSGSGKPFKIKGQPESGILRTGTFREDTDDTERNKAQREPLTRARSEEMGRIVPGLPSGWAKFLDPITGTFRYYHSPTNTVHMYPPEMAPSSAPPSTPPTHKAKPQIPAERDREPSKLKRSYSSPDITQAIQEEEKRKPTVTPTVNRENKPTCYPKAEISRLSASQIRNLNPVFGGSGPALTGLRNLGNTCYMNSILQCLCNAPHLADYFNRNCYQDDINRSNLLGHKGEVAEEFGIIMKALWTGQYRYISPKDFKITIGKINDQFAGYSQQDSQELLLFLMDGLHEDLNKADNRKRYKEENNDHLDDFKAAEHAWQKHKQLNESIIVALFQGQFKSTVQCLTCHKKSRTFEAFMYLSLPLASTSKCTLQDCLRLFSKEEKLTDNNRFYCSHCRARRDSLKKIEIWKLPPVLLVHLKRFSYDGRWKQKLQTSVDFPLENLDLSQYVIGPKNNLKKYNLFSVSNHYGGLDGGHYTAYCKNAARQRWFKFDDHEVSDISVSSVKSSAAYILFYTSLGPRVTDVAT
Method in brief: as §1

Measured: log2 ratio of Biotin-Ahx-Ub-VS probe labelling

Chain of USP54 (Q70EL1 whole entry): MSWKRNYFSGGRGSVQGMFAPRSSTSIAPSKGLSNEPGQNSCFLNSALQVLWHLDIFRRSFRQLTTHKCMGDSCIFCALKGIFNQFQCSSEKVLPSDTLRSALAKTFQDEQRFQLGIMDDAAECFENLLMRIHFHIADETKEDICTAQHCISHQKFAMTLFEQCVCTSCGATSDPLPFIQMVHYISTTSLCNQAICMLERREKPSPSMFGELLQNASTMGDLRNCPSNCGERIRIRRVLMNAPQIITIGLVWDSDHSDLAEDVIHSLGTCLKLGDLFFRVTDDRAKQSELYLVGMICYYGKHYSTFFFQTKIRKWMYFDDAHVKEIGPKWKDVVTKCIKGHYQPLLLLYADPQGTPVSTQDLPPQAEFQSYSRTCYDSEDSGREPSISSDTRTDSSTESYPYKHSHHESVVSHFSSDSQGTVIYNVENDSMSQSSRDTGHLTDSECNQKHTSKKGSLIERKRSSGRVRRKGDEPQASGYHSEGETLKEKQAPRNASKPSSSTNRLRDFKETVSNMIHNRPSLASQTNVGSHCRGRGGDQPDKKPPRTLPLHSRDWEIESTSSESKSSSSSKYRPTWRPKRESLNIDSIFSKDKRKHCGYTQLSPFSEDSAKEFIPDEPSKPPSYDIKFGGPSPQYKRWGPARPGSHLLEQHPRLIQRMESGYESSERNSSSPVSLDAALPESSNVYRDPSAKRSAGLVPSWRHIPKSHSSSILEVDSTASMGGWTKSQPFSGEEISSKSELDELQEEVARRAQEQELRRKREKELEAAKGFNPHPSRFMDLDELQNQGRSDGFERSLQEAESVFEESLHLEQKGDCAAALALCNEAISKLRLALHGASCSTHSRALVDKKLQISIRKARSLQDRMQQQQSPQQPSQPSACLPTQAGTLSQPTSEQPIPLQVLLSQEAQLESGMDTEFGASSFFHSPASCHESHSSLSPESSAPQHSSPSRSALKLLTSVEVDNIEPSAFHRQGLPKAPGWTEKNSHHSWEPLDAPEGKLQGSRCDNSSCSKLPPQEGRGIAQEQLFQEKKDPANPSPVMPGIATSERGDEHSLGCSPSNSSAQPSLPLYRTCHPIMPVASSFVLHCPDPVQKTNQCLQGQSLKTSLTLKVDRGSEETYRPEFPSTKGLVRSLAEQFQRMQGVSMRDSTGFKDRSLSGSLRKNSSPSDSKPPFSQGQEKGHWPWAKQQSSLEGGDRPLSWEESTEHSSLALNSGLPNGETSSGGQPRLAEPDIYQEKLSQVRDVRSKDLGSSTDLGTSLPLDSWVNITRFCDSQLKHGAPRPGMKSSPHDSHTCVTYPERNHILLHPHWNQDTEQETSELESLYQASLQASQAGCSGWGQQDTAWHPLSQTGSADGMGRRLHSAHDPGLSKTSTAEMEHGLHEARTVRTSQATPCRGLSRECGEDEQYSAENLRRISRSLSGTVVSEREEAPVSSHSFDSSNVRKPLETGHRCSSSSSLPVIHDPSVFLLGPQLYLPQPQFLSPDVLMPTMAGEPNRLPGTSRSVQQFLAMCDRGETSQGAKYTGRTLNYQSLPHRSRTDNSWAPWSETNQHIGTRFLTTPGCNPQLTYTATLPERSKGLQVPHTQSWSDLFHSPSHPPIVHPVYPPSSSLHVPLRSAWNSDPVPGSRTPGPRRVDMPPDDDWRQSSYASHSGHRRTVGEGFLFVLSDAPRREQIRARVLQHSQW
Chain of USP46 (P62068 whole entry): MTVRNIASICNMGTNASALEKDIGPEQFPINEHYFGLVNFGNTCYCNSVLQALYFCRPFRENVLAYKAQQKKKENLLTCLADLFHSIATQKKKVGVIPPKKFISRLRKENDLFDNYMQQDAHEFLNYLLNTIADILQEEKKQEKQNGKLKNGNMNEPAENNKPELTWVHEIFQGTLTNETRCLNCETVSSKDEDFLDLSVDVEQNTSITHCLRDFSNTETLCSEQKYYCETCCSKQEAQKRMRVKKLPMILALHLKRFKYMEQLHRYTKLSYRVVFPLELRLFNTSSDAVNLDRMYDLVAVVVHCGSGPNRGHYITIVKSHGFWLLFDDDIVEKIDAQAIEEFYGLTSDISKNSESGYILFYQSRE
Chain of USP7 (Q93009 whole entry, looked up): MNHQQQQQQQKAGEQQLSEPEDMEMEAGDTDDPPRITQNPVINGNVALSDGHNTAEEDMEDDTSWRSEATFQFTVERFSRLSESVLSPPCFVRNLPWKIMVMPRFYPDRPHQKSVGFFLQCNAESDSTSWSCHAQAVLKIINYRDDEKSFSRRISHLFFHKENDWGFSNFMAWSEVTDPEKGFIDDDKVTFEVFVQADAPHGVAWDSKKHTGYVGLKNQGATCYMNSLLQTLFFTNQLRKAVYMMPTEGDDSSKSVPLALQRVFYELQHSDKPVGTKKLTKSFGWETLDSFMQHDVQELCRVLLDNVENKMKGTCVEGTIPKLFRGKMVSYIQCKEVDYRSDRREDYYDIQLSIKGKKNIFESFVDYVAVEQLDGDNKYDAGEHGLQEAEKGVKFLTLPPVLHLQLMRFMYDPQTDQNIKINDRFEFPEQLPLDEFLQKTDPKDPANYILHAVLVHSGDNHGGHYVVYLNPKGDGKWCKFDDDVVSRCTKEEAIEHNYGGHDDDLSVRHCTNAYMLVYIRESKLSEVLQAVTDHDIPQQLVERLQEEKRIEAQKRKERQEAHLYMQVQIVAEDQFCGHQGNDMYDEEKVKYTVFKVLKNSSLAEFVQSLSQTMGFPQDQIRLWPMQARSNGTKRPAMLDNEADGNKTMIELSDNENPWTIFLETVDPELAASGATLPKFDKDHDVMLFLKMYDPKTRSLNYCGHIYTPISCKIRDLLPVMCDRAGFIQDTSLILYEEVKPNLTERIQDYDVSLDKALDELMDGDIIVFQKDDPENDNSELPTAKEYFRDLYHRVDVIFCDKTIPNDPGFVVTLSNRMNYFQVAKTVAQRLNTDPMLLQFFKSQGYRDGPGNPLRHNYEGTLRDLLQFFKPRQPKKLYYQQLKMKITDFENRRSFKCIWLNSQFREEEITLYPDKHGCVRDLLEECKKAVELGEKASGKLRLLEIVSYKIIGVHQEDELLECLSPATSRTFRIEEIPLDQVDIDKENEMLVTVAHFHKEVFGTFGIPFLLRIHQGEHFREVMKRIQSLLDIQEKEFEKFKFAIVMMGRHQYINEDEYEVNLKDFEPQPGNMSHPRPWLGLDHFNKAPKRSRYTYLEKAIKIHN

O=C(CCl)NCCc1ccc2c(c1)OCCO2
inactive: [1] 0.217 | [2] 0.147 | [3] 0.109 | [4] -0.413 | [5] -0.336 | [6] 0.647 | [7] -0.433 | [8] 0.0104
